# The panel holds about 79,000 compounds, 15% with a hit somewhere; the sample as a whole holds those more often. Values without a mark were called inactive. The source made the active and inactive calls. Cut-off read from the data, not from the text of the source: active = growth inhibition above about 70%; inactive = the rest.
# Assays:
# [1] = NCI Yeast Anticancer Drug Screen. Data for the rad50 strain (AID 155);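 note: 0% = growth of vehicle-only cultures of the same strain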; conditions: S. cerevisiae rad50 strain growth inhibition, stronger effect = higher value
# Outline: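 A DNA repair-deficient yeast mutant serves as the test organism; compound-induced growth inhibition is calculated against vehicle-treated cells.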
# [2] = NCI Yeast Anticancer Drug Screen. Data for the mec2-1 strain (AID 157); conditions: S. cerevisiae mec2-1 strain, stronger effect = higher value
# Outline: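 Strain: mec2-1 (DNA repair/cell cycle alteration). Compound exposure, then growth measured; inhibition expressed relative to vehicle.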
# [3] = NCI Yeast Anticancer Drug Screen. Data for the sgs1 mgt1 strain (AID 161);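 note: 0% = growth of cultures given vehicle only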; conditions: S. cerevisiae sgs1 mgt1 strain, stronger effect = higher value
# Outline: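 Inhibition of yeast growth, normalised to vehicle-treated controls, is reported for a strain bearing genetic alterations in DNA damage repair.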
# [4] = NCI Yeast Anticancer Drug Screen. Data for the cln2 rad14 strain (AID 165);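 note: 0% = growth equal to vehicle treated cultures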; conditions: S. cerevisiae cln2 rad14 strain, stronger effect = higher value
# Outline: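 Compounds are applied to the cln2 rad14 yeast strain, and growth is then compared with that of vehicle-treated cultures to give inhibition.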
# [5] = NCI Yeast Anticancer Drug Screen. Data for the bub3 strain (AID 167); conditions: S. cerevisiae bub3 mutant strain, stronger effect = higher value
# Outline: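 Inhibition values come from growth of compound-treated mutant yeast normalised to vehicle-treated controls.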
# [6] = NCI Yeast Anticancer Drug Screen. Data for the mlh1 rad18 strain (AID 175); conditions: S. cerevisiae mlh1 rad18 strain growth inhibition, stronger effect = higher value
# Outline: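 Read-out is yeast growth inhibition, calculated against vehicle-only controls. The compound was applied to a strain engineered with DNA damage repair alterations.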
# [7] = at 5.0 µM (retest, dose inferred, filed as 0.5)
# [8] = at 50.0 µM (retest, dose inferred, filed as 5.0)
SMILES,"growth inhibition [1, 7] [%]","growth inhibition [1, 8]",growth inhibition ([1]; at 50.0 µM),"growth inhibition [2, 7] [%]","growth inhibition [2, 8]",growth inhibition ([2]; at 50.0 µM),"growth inhibition [3, 7] [%]","growth inhibition [3, 8]",growth inhibition ([3]; at 50.0 µM),"growth inhibition [4, 7] [%]","growth inhibition [4, 8]",growth inhibition ([4]; at 50.0 µM),"growth inhibition [5, 7] [%]","growth inhibition [5, 8]",growth inhibition ([5]; at 50.0 µM),"growth inhibition [6, 7] [%]","growth inhibition [6, 8]",growth inhibition ([6]; at 50.0 µM)
C[N+](C)(C)CCC(=O)c1ccco1,7,99% (active),99.5% (active),16,100% (active),99.7% (active),10,99% (active),99.5% (active),8,99% (active),96% (active),7,99% (active),99.7% (active),4,99% (active),99.2% (active)
c1ccc(CN2CCc3[nH]c4ccccc4c3C2)cc1,-1,-3%,-1.9%,-1,-2%,17.1%,-4,-1%,7.8%,-1,-7%,33.5%,1,6%,-2.45%,-3,-1%,18%
S=C(N/N=C1\C=Cc2ccccc2C1)N/N=C1\C=Cc2ccccc2C1,0,17%,55.5%,-4,59%,41.4%,-7,45%,41.7%,2,4%,36.1%,-3,36%,62.4%,18,56%,71% (active)
CNc1ccc2c(c1)c1ccccc1n2C,11,26%,71.3% (active),2,-67%,4.2%,3,21%,40.1%,-1,-1%,65.5%,-1,35%,74.5% (active),14,34%,52%
CSC(=S)NNC(C)c1nccc2ccccc12 (configuration not stated),23,97% (active),97.8% (active),-3,98% (active),98.8% (active),29,97% (active),98.8% (active),-8,97% (active),97.8% (active),-7,97% (active),98.2% (active),2,97% (active),98.8% (active)
O=C(NC(=S)Nc1ncc([N+](=O)[O-])s1)c1ccccc1C(=O)NC(=S)Nc1ncc([N+](=O)[O-])s1,-5,78% (active),69.5%,9,67%,29.6%,19,47%,80.5% (active),-6,40%,19.4%,-6,96% (active),75.8% (active),4,87% (active),79.7% (active)
CC(C)(CCBr)[N+](=O)[O-],-151,-161%,0.55%,-47,-54%,16%,-61,-62%,8.35%,-52,-68%,43.9%,-75,-84%,5.85%,-225,-127%,0.35%
COc1cc2c(cc1OC)C(Cl)C(c1ccc(F)cc1)=C2Cl (configuration not stated),-23,0%,17.8%,5,3%,10.4%,-4,-3%,-5.35%,-3,6%,10.4%,-2,4%,45.2%,0,-1%,-3.4%
c1ccc(/C(=N\Nc2nc3ccccc3s2)c2ccccn2)cc1,0,88% (active),71.7% (active),9,79% (active),73.5% (active),-6,90% (active),75.4% (active),-17,75% (active),79.7% (active),-6,87% (active),78.7% (active),11,89% (active),81.3% (active)
